{"source": "PubChem BioAssay (Tox21)", "note": "Records with an inconclusive call do not appear. Calls of active or inactive are those of the source. The call rests on the fitted dose curve; in most records, active means well fitted inhibition curve with a large enough effect in the signal ratio in the repeat runs (not every such curve was filed as active); inconclusive means weak or mixed curves, or effect the other way; inactive means no such curve, though single readings can be large or run the other way; the % refers to the signal ratio. On the % scale 0 is the no-effect control and ±100 the full control effect.", "data": [{"target": "Estrogen receptor beta (Homo sapiens) (UniProt Q92731)", "sequence (Q92731 whole entry, looked up)": "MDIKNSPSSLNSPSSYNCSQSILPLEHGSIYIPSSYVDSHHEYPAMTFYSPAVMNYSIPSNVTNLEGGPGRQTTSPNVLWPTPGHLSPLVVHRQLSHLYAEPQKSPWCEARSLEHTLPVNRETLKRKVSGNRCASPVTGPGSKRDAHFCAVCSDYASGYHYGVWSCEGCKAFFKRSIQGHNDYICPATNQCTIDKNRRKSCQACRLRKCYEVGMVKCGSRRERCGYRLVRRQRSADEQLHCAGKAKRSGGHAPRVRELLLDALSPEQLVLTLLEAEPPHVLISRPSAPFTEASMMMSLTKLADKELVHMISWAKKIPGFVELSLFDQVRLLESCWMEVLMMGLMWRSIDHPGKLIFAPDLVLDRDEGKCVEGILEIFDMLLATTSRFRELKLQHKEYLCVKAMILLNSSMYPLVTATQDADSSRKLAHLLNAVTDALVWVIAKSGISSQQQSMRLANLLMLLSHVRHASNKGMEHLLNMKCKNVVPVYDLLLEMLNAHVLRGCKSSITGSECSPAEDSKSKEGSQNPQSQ", "assay": "qHTS assay to identify small molecule antagonists of the estrogen receptor beta (ER-beta) signaling pathway (AID 1259378)", "conditions": "ER-beta-UAS-bla HEK293T, beta-lactamase FRET ratio, 16 h; series mostly up to 92.4 µM", "source_text": "National Center for Advancing Translational Sciences [NCATS]\nNIH Chemical Genomics Center [NCGC]\nU.S. Environmental Protection Agency [EPA]\nNational Institutes of Environmental Health Sciences [NIEHS]\nNational Toxicology Program [NTP]\nU.S. Food and Drug Administration [FDA]\nEstrogen receptor (ER), a nuclear hormone receptor, plays an important role in development, metabolic homeostasis and reproduction. Two subtypes of ER, ER-alpha and ER-beta, have similar expression patterns with some uniqueness in both types. Endocrine disrupting chemicals (EDCs) and their interactions with steroid hormone receptors like ER causes disruption of normal endocrine function. To identify the compounds that inhibit ER signaling, an ER-beta-UAS-bla GripTite cell line (Life Technologies, Madison, WI, USA) containing a beta-lactamase reporter gene under the control of an UAS response element was used to screen Tox21 10K compound library.\nTox21 Assay Protocol Summary:\nER-beta-UAS-bla HEK293T cells were dispensed at 2,000 cells/4 uL of assay medium containing 2% charcoal stripped FBS per well into black wall/clear-bottom 1536-well plates using a Multidrop Combi (ThermoFisher Scientific, Waltham, MA) dispenser. After the assay plates were incubated at a 37C and 5% CO2 for 6 hr, 23 nL of compounds dissolved in DMSO, positive controls or DMSO only was transferred to the assay plate by a Pintool station (Kalypsys, San Diego, CA), followed by addition of 1 uL (1nM as final concentration) of 17-beta-estradiol (E2) in assay medium using a BioRAPTR FRD (Flying Reagent Dispenser, Aurora Discovery, San Diego, CA). The plates were incubated at 37C and 5% CO2 for 16 hr. Then 1 uL of LiveBLAzerTM B/G FRET substrate was added using a Flying Reagent Dispenser, the plates were incubated at room temperature for 2 hours, and fluorescence intensity was measured by an Envision plate reader (PerkinElmer, Shelton, CT).", "values": [{"smiles": "COc1ccc(CCN(C)CCCC(C#N)(c2cc(OC)c(OC)c(OC)c2)C(C)C)cc1OC", "note": "(stereo not given)", "outcome": "inactive"}, {"smiles": "CC1=CC(C)C(C=O)CC1", "note": "(stereo not given)", "outcome": "inactive"}, {"smiles": "C=CCOCC(CC)(CO)COCC=C", "outcome": "inactive"}, {"smiles": "CCCN(CCC)CCc1cccc2c1CC(=O)N2", "outcome": "inactive"}, {"smiles": "NS(=O)(=O)c1cc(C(=O)NN2C[C@H]3[C@H]4CCC(C4)[C@H]3C2)ccc1Cl", "outcome": "inactive"}, {"smiles": "O=C(O)CNC(=O)c1ccc([N+](=O)[O-])cc1", "outcome": "inactive"}, {"smiles": "Nc1ccc(S(=O)(=O)Nc2ccnn2-c2ccccc2)cc1", "activity, negative = inhibition": "0.746% [at 19 µM] (inactive)"}, {"smiles": "CCOC(=O)c1cccc(N)c1", "outcome": "inactive"}, {"smiles": "COC(=O)[C@@H](N)Cc1ccc(O)c(O)c1", "outcome": "inactive"}, {"smiles": "COc1cc(C(=O)N2CCCCCCC2)cc(OC)c1OC", "outcome": "inactive"}, {"smiles": "COC(=O)NN", "outcome": "inactive"}, {"smiles": "CN1CCC(=C2c3ccccc3CC(=O)c3sccc32)CC1", "outcome": "inactive"}, {"smiles": "O=C(O)COc1nn(Cc2ccccc2)c2ccccc12", "outcome": "inactive"}, {"smiles": "Nc1cc(=O)[nH]c(N)n1", "outcome": "inactive"}, {"smiles": "CC(=O)CC(C)(C)C1CCCCC1", "outcome": "inactive"}, {"smiles": "CCCCCCCCCCCCCCCCC", "outcome": "inactive"}, {"smiles": "FC(F)OC(Cl)C(F)(F)F", "note": "(stereo not given)", "outcome": "inactive"}, {"smiles": "N=c1nc(N2CCCCC2)cc(N)n1O", "outcome": "inactive"}, {"smiles": "O=C(CCCN1CCN(c2ccccn2)CC1)c1ccc(F)cc1", "outcome": "inactive"}, {"smiles": "O=C[C@H](O)[C@@H](O)[C@H](O)[C@H](O)CO", "outcome": "inactive"}, {"smiles": "CCC(C)S", "note": "(stereo not given)", "activity, negative = inhibition": "9.7% [at 3.27 µM] (inactive)"}, {"smiles": "Nc1c2c(nc3ccccc13)CCCC2O", "note": "(stereo not given)", "outcome": "inactive"}, {"smiles": "Nc1nc2c(ncn2COC(CO)CO)c(=O)[nH]1", "outcome": "inactive"}, {"smiles": "COC(=O)c1c(Cl)c(Cl)c(C(=O)OC)c(Cl)c1Cl", "outcome": "inactive"}, {"smiles": "CCO[Si](CCC1CCC2OC2C1)(OCC)OCC", "note": "(stereo not given)", "outcome": "inactive"}, {"smiles": "CC(C)CNCC(C)C", "outcome": "inactive"}, {"smiles": "CC(NC(CCc1ccccc1)C(=O)O)C(=O)N1C(=O)N(C)CC1C(=O)O", "note": "(stereo not given)", "outcome": "inactive"}, {"smiles": "N=C(N)c1ccccc1", "outcome": "inactive"}, {"smiles": "CC(=O)Nc1ccc(S(N)(=O)=O)cc1", "outcome": "inactive"}, {"smiles": "c1cnc(N2CCN(Cc3ccc4c(c3)OCO4)CC2)nc1", "outcome": "inactive"}, {"smiles": "Nc1ccccc1S(=O)(=O)O", "outcome": "inactive"}, {"smiles": "OC1CCCCC1c1ccccc1", "note": "(stereo not given)", "outcome": "inactive"}, {"smiles": "CCC(=O)OC(C)c1ccccc1", "note": "(stereo not given)", "outcome": "inactive"}, {"smiles": "CC/C=C\\CC/C=C/C(OCC)OCC", "outcome": "inactive"}, {"smiles": "CC[N+](C)(C)c1cccc(O)c1", "outcome": "inactive"}, {"smiles": "CCCCC(CC)COC(=O)c1ccccc1O", "note": "(stereo not given)", "outcome": "inactive"}, {"smiles": "CC(C)NCC(O)c1ccc(NS(C)(=O)=O)cc1", "note": "(stereo not given)", "outcome": "inactive"}, {"smiles": "CC(C)CCCC(C)N", "note": "(stereo not given)", "outcome": "inactive"}, {"smiles": "COc1nc(N)nc2c1ncn2[C@@H]1O[C@H](CO)[C@@H](O)[C@@H]1O", "outcome": "inactive"}, {"smiles": "Cc1ccc(Cl)cc1Cl", "outcome": "inactive"}]}]}
